Screens: PubChem BioAssay, National Center for Advancing Translational Sciences (NCATS)
Sampled rows, rich in hits. Any-hit rate of the full collection: about 12%.
Pf growth 96h: P. falciparum growth inhibition at 96 hours; P. falciparum luciferase reporter growth, 96 h; Potency, µM (titrated, usually from 28.7 µM), for the others: top-dose activity change, negative = inhibition, hits mostly inhibitors; actives 6.9% (n = 320,000); AID 504834; further: on the % scale 0 is the no-effect control and ±100 the full control effect
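Compounds incubated with erythrocytes infected by luciferase-expressing P. falciparum (2% hematocrit, 0.05% parasitemia final) for 96 hours, 37 C in 5% CO2. Growth inhibition scored as decreased luciferase luminescence.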
Sm TGR inh: blocks Schistosoma mansoni thioredoxin glutathione reductase; purified TGR, DTNB reduction, TNB absorbance 405 nm; Potency, µM (top dose mostly 114 µM), for inactives: top-dose activity change, negative = inhibition, actives largely listed as inhibitors; actives 3% (n = 360,000); AID 485364; further: on the % scale 0 is the no-effect control and ±100 the full control effect; nearly all actives have a fitted effect of over 60% in size
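Kinetic colorimetric format: TGR-catalysed, NADPH-driven DTNB reduction monitored via TNB absorbance. Enzyme dispensed at 20 nM; compound exposure 15 min at room temperature before reaction start.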
SARS PLP yeast: SARS-CoV PLP inhibition in yeast; Potency, µM (top dose mostly 32.9 µM), for the others: at the highest dose activity, positive = growth rescue, actives largely listed as activators; S. cerevisiae expressing SARS-CoV PLpro, growth rescue; AID 485353; actives 0.19% (n = 330,000); calls by dose curve; further: 0% is about no effect; nearly all actives have a fitted effect of over 55% in size
Pf growth 48h: P. falciparum growth inhibition at 48 hours (one generation) | P. falciparum luciferase growth in erythrocytes, 48 h | Potency, µM (top dose mostly 28.7 µM), for inactives: top-dose activity change, negative = inhibition, hits mostly inhibitors | actives 5.9% (n = 310,000); further: on the % scale 0 is the no-effect control and ±100 the full control effect
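Firefly luciferase activity from engineered P. falciparum reports growth; inhibitors lower the luminescent signal. Cultures contained 2% hematocrit erythrocytes at 0.1% final parasitemia.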
The depositor's hits bear a star; ? = inconclusive; · = no result shown; [ ] = another dose, or the depositor's remark. Unless noted, the call rests on the fitted dose curve; in most records, active means well fitted curve in the direction sought with a large enough effect; inconclusive means small, poorly fitted or top-dose-only effect, or another doubt; inactive means no such curve, though single readings can be large; an effect the other way counts as inactive or inconclusive. Potency means the concentration at half of the fitted maximal effect.

SMILES	Pf growth 96h	Sm TGR inh	SARS PLP yeast	Pf growth 48h
COCC(=O)c1[nH]c2ccccc2c1C	3.7µM*	?	?	1.0%
CCCCNc1c(-c2ccc(OC)c(SC3CCCCC3)c2)nc2cc(C)ccn12	?	3.0%	3.8%	9.28µM*
O=C(CN1CCCC1)Nc1sc2c(c1C(=O)Nc1ccc(Br)cc1)CCC2	?	3.0%	2.3%	11.7µM*
Cc1cc2cc(CCNC(=O)c3ccc(Br)o3)c(=O)[nH]c2cc1C	-20.8%	35.5µM*	-4.8%	?
CCOc1ccc(N2C(=O)CC(N3CCN(c4ccc([N+](=O)[O-])cc4)CC3)C2=O)cc1 (stereo not drawn)	5.0%	10µM*	-11.3%	2.7%
Cc1ccc(CNC(=O)c2ccc(Br)o2)cc1	16.8%	-3.8%	-24.6%	40.2%
CC(C)(C)NC(=O)CSc1nc(O)cc(=O)n1-c1ccccc1F	42.5%	-1.8%	-1.2%	2.62µM*
O=C1CCSc2ccc(S(=O)(=O)Nc3cccc(C(F)(F)F)c3)cc2N1	·	3.9%	·	·
Cc1ccc(CNC(=O)CN2CCN(c3ccc(F)cc3)CC2)cc1	16.5%	16.7%	0.0%	10.8%
COC(=O)c1cccc(CN2C(=O)SC(Nc3ccccc3C)C2=O)c1 (stereo not drawn)	·	4.3%	·	·
CCOc1ccc(NC(=O)Cn2cc(C(=O)c3ccc(F)cc3)c(=O)c3cc4c(cc32)OCO4)cc1	·	-0.6%	·	·
O=C(CCCOc1ccccc1)N1CCN(S(=O)(=O)c2ccc(Cl)cc2)CC1	8.7%	5.8%	·	11.7µM*
COc1ccccc1C(O)(C(=O)NNc1ccccc1C)c1ccccc1OC	6.57µM*	-8.8%	10.7%	?
CC(=O)Nc1c(C(=O)NCc2ccccc2)nnn1Cc1ccccc1	2.6%	16.7%	4.4%	2.5%
O=C(Cn1ccc2cc(S(=O)(=O)N3CCCC3)ccc21)NCc1ccco1	?	-16.4%	1.6%	15.1%
O=C1COc2ccc(-c3cc(-c4ccc(Cl)cc4)c4c(n3)-c3ccccc3OC4)cc2N1	·	-4.1%	·	·
COc1ccc(NC(=S)N2CCN(c3ccccn3)CC2)cc1OC	7.38µM*	0.5%	3.3%	-14.3%
Cc1nn(C)cc1CN(C)Cc1ccc(OCC(O)CN2CCCCC2)cc1 (stereo not drawn)	?	2.3%	0.1%	?
C1CCCN(C2CCNCC2)CC1	?	-1.5%	-1.0%	-0.1%
COC(=O)C1=C(c2ccc(-c3ccccc3)c(F)c2)C[C@@H]2CC[C@H]1N2C(=O)NCCO	-25.3%	?	-8.2%	?
COC(=O)C1=C(C(=O)OC)[C@@H]2N(Cc3ccccc3)c3ccccc3[C@@]23C[C@@H](C(=O)OC)N(C(=O)CC(C)C)C3=N1	4.65µM*	21.2%	1.6%	4.15µM*
COc1cc(OC)cc(C(=O)NCC(=O)N2CCN(S(=O)(=O)c3ccccc3F)CC2)c1	·	·	-2.7%	·
COc1cccc(NC(=O)C(C)Sc2nnc(C3CC3)n2C2CC2)c1 (stereo not drawn)	-27.0%	-17.6%	0.6%	?
CNC(=O)C1CCC(Cn2c(=O)c3sccc3n(CC(=O)Nc3ccc(C)cc3C)c2=O)CC1 (stereo not drawn)	·	-7.2%	·	·
Cc1ccccc1NC(=O)CN1C(=O)CSc2ccc(S(=O)(=O)N3CCCC3)cc21	13.1µM*	6.2%	8.6%	-15.9%
SMILES	Pf growth 96h	Sm TGR inh	SARS PLP yeast	Pf growth 48h
CCC(=O)N1CCc2cc(Br)cc(S(=O)(=O)CCC(=O)N(CC)Cc3ccccc3)c21	·	-5.8%	·	·
O=C(CCc1ccccc1O)N/N=C/c1ccc(Sc2cccc3cccnc23)o1	3.7µM*	-12.5%	5.1%	·
COCCCNC(=O)C(C#N)c1nc2ccccc2nc1N1CCCC1 (stereo not drawn)	7.38µM*	0.0%	5.2%	8.28µM*
COc1ccc(C(=O)Nc2ccc(NC(=O)c3ccccc3)cc2)cc1S(=O)(=O)N1CCOCC1	31.7%	2.9%	-0.5%	10.9%
COC(=O)C1=CN(c2ccc(Cl)cc2)C=C(C(=O)OC)C1c1ccc([N+](=O)[O-])cc1	5.22µM*	-5.2%	1.3%	13.1µM*
CCOC(CNC(=O)c1cccn2c(=O)c3c(C)c(C)sc3nc12)OCC	13.1µM*	-14.9%	-0.2%	6.57µM*
Cc1cc(Cl)ccc1NC(=O)c1cccc(NC(=O)N2CCSc3ncccc32)c1	·	3.6%	·	·
S=C(Nc1ccc(Oc2ccccc2)cc1)Nc1cccnc1	?	?	1.2%	9.4%
CCSc1nc2sc3c(c2c(=O)n1C1CCCCC1)CCN(C)C3	-4.8%[5.75 µM]	-33.8%	-2.3%	1.31µM*
O=C(Nc1ccc2c(c1)OCO2)C1CCN(S(=O)(=O)c2ccc3c(c2)OCCO3)CC1	30.4%	0.5%	-5.3%	?
COc1ccc(-c2noc(CNC(=O)CCN3C(=O)[C@H]4CC=CC[C@H]4C3=O)n2)cc1	11.7µM*	-6.9%	16.8%	-9.0%
CCC(C)Sc1ccc(-c2nc3ccccn3c2NCc2ccccc2)cc1OC (stereo not drawn)	·	·	5.2%	·
CCC(=O)N1c2ccccc2CC1C(=O)NCCc1ccc(SC)cc1 (stereo not drawn)	·	4.9%	·	·
CC(C)(C)C(=O)/C(=C/c1ccc(Cl)cc1)n1cncn1	136.2%	?	-4.3%	14.7µM*
Cc1cc(C)c(Cn2c(C(O)c3ccccc3)nc3ccccc32)c(C)c1 (stereo not drawn)	·	0.1%	·	·
COc1cccc(C2/C(=C(/O)c3ccc(C)cc3)C(=O)C(=O)N2Cc2ccco2)c1 (stereo not drawn)	6.8%	-3.3%	-10.6%	10.5%
O=C(Nc1ccc(-c2noc(-c3ccccc3F)n2)cc1)c1cccs1	9.28µM*	-2.1%	3.5%	16.3%
Cc1nc(S(=O)(=O)Nc2ccccc2C(=O)NCC2CC2)cn1C	27.7%	8.6%	2.1%	3.29µM*
CCC1OC(=O)C[C@@H](O)[C@H](C)[C@@H](OC2OC(C)CC(N(C)C)C2O)[C@@H](CC=O)C[C@@H](C)C(=O)/C=C/[C@]2(C)OC2C1C (stereo partly drawn)	0.0038µM*	·	·	13.5µM*
COc1ccc(NS(=O)(=O)c2ccc3c(c2)NC(=O)CC(=O)N3)cc1OC	13.7%	-14.8%	-1.3%	2.4%
CCOc1ccc(N2Cc3ccccc3C2)cc1	7.38µM*	56.2µM*	-0.8%	?
CCN(C(=O)CSc1nc2ccccc2n1Cc1cc(C)ccc1C)c1ccccc1	·	1.3%	·	·
Cc1cc(C)c(OCC(=O)OCC(=O)NCC2CCCCC2)c(C)c1	2.7%	-7.5%	8.5%	-17.8%
